# Laboratory results published in PubChem BioAssay (NCATS).
# Where “and” joins values, the source holds several entries; their conditions need not be identical. Identical values can stand only once. Inconclusive results are not listed. Entries that show only a call come without a potency. A structure can be active in one record and inactive in another. Calls of active or inactive are those of the source. Unless noted, calls follow the shape of the dose curve; as a rule, active = well fitted curve in the direction sought with a large enough effect; inconclusive = small, poorly fitted or top-dose-only effect, or another doubt; inactive = no such curve, though single readings can be large; an effect the other way counts as inactive or inconclusive.
# Tests used:
# UISO = test: qHTS assay to identify novel small-molecules to repurpose for Merkel cell carcinoma treatment (AID 1296009); conditions: MCC and control cell lines, CellTiter-Glo viability, 72 h; series mostly up to 46 µM; also: nearly all actives have a fitted effect of over 60% in size; also: potency is read from the fitted curve at half-maximal effect
# How it was run: (§1)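 Viability readout: ATP luminescence (CellTiter-Glo) after 72 hr drug exposure at 37 degree celsius. Dose-response format was 8 points for NPC and 11 points for MIPE; data normalized to in-plate controls.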
# WaGa = test: as above; conditions: MCC and control cell lines, CellTiter-Glo viability, 72 h; series mostly up to 46 µM
# How it was run: as §1
# C33A = test: Primary qHTS to identify gynecologic anti-cancer compounds using libraries of approved drugs and bioactive compounds (AID 1345084); conditions: Gynecologic cancer cell panel viability, ATPlite luminescence, 48 h; series mostly up to 57.5 µM; also: nearly all actives have a fitted effect of over 55% in size; also: potency is read from the fitted curve at half-maximal effect
# How it was run: (§2)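 48 h compound exposure at 37 C, 5% CO2; five-point qHTS. ATPlite luminescence readout of cell ATP.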
# CASKI = test: as above; conditions: Gynecologic cancer cell panel viability, ATPlite luminescence, 48 h; series mostly up to 57.5 µM
# How it was run: as §2
# Es-2 = test: as above; conditions: Gynecologic cancer cell panel viability, ATPlite luminescence, 48 h; series mostly up to 57.5 µM
# How it was run: as §2
# HeLa = test: as above; conditions: Gynecologic cancer cell panel viability, ATPlite luminescence, 48 h; series mostly up to 57.5 µM
# How it was run: as §2
# Hek293T = test: as above; conditions: Gynecologic cancer cell panel viability, ATPlite luminescence, 48 h, control line for the selectivity index; series mostly up to 57.5 µM
# How it was run: as §2
# JEG-3 = test: as above; conditions: Gynecologic cancer cell panel viability, ATPlite luminescence, 48 h; series mostly up to 57.5 µM
# How it was run: as §2
# OV90 = test: as above; conditions: Gynecologic cancer cell panel viability, ATPlite luminescence, 48 h; series mostly up to 57.5 µM
# How it was run: as §2
# PA-1 = test: as above; conditions: Gynecologic cancer cell panel viability, ATPlite luminescence, 48 h; series mostly up to 57.5 µM
# How it was run: as §2
# Tov-21-G = test: as above; conditions: Gynecologic cancer cell panel viability, ATPlite luminescence, 48 h; series mostly up to 57.5 µM
# How it was run: as §2
# Tov112D = test: as above; conditions: Gynecologic cancer cell panel viability, ATPlite luminescence, 48 h; series mostly up to 57.5 µM
# How it was run: as §2
# [1] = Drug repurposing screens with cells derived from glioblastoma tumor samples (AID 1345199); conditions: GBM patient neurospheres viability, ATP luminescence, 48 h; also: nearly all actives have a fitted effect of over 40% in size; also: potency is read from the fitted curve at half-maximal effect
# How it was run: (§3)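 Primary testing used CD133+ neurospheres from four GBM patients, seven concentrations, 48 h exposure and ATP-based viability; confirmation added three slower-growing patient lines.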
# astro = test: as above; conditions: viability, ATP luminescence, 48 h; series mostly up to 45.9 µM
# How it was run: as §3
# [2] = qHTS assay for small molecule activators of the human pregnane X receptor (PXR) signaling pathway (AID 720659; call rule not given here)
# SKOV3 = test: Primary qHTS to identify gynecologic anti-cancer compounds using libraries of approved drugs and bioactive compounds (AID 1345084); conditions: Gynecologic cancer cell panel viability, ATPlite luminescence, 48 h; series mostly up to 57.5 µM; also: nearly all actives have a fitted effect of over 55% in size; also: potency is read from the fitted curve at half-maximal effect
# How it was run: as §2
# [3] = biological target: Nuclear receptor subfamily 1 group I member 2 (Rattus norvegicus) (UniProt Q9R1A7); test: qHTS assay for small molecule activators of the rat pregnane X receptor (rPXR) signaling pathway (AID 651751; call rule not given here); conditions: rPXR reporter cells, luciferase (One-Glo), 24 h
# Chain of Nuclear receptor subfamily 1 group I member 2 (Rattus norvegicus) (Q9R1A7 whole entry, looked up): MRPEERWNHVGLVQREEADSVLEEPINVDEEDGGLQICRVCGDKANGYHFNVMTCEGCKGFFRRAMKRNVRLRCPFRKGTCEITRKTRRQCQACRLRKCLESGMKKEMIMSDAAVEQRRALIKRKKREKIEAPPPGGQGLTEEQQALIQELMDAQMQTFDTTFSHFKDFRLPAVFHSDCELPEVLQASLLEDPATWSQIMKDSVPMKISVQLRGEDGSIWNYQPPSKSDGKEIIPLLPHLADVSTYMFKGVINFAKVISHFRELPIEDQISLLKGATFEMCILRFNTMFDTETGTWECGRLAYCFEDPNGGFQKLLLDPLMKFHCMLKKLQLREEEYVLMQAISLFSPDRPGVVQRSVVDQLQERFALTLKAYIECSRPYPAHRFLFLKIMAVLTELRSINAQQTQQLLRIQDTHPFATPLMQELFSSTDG
# CAOV3 = test: Primary qHTS to identify gynecologic anti-cancer compounds using libraries of approved drugs and bioactive compounds (AID 1345084); conditions: Gynecologic cancer cell panel viability, ATPlite luminescence, 48 h; series mostly up to 57.5 µM; also: nearly all actives have a fitted effect of over 55% in size; also: potency is read from the fitted curve at half-maximal effect
# How it was run: as §2
# [4] = at 45.9 µM (top of the series), tumour line B
# [5] = at 45.9 µM (top of the series), tumour line D
# [6] = at 46 µM (top of the series), tumour line A
# [7] = at 46.1 µM (top of the series), tumour line C
# [8] = at 20 µM (top of the series), tumour line C
# [9] = at 21.2 µM (top of the series), tumour line B
smiles,measurement,setting,value
CCCC(CCC)C(=O)O,Potency,UISO,inactive
same,Potency,WaGa,inactive
same,Potency,C33A,inactive
same,Potency,CASKI,inactive
same,Potency,Es-2,inactive
same,Potency,HeLa,inactive
same,Potency,Hek293T,inactive
same,Potency,JEG-3,inactive
same,Potency,OV90,inactive
same,Potency,PA-1,inactive
same,Potency,Tov-21-G,inactive
same,Potency,Tov112D,inactive
same,"activity, negative = cell killing",[1]; [4],-7.18% (inactive)
same,"activity, negative = cell killing",[1]; [5],-10.3% (inactive)
same,"activity, negative = cell killing",[1]; [6],-15.5% (inactive)
same,"activity, negative = cell killing",[1]; [7],0.524% (inactive)
same,Potency,astro,inactive
same,outcome,[2],inactive
CN(C)c1ccc(Nc2nc(N)n(C(=O)c3c(F)cccc3F)n2)cc1,Potency,UISO,inactive
same,Potency,C33A,inactive
same,Potency,CASKI,inactive
same,Potency,Es-2,inactive
same,Potency,HeLa,12.6 µM (active)
same,Potency,Hek293T,inactive
same,Potency,JEG-3,inactive
same,Potency,OV90,inactive
same,Potency,PA-1,inactive
same,Potency,SKOV3,inactive
same,Potency,Tov-21-G,inactive
same,Potency,Tov112D,inactive
CC(C)(Sc1ccc(CCN(CCCCC2CCCCC2)C(=O)NC2CCCCC2)cc1)C(=O)O,Potency,UISO,inactive
same,Potency,C33A,inactive
same,Potency,CASKI,inactive
same,Potency,Es-2,inactive
same,Potency,HeLa,inactive
same,Potency,Hek293T,inactive
same,Potency,JEG-3,inactive
same,Potency,OV90,inactive
same,Potency,PA-1,inactive
same,Potency,SKOV3,inactive
same,Potency,Tov-21-G,inactive
same,Potency,Tov112D,inactive
same,max response,[3],-3.94% (inactive)
same,outcome,[2],inactive
CCCS(=O)(=O)Nc1ccc(F)c(C(=O)c2c[nH]c3ncc(-c4ccc(Cl)cc4)cc23)c1F,Potency,UISO,inactive
same,Potency,WaGa,inactive
same,Potency,C33A,inactive
same,Potency,CAOV3,inactive
same,Potency,CASKI,inactive
same,Potency,HeLa,inactive
same,Potency,Hek293T,inactive
same,Potency,JEG-3,inactive
same,Potency,OV90,inactive
same,Potency,PA-1,10 µM (active)
same,Potency,SKOV3,inactive
same,Potency,Tov112D,inactive
NCCc1ccc(O)c(O)c1,Potency,UISO,inactive and 18.8 µM (active)
same,Potency,WaGa,11.9 µM (active)
same,Potency,C33A,inactive
same,Potency,CASKI,inactive
same,Potency,Es-2,inactive
same,Potency,HeLa,inactive
same,Potency,Hek293T,inactive
same,Potency,JEG-3,inactive
same,Potency,OV90,inactive
same,Potency,PA-1,inactive
same,Potency,Tov-21-G,inactive
same,Potency,Tov112D,inactive
same,"activity, negative = cell killing",[1]; [4],-2.97% (inactive)
same,"activity, negative = cell killing",[1]; [5],1.17% (inactive)
same,"activity, negative = cell killing",[1]; [6],-12.4% (inactive)
same,"activity, negative = cell killing",[1]; [7],13.2% (inactive)
same,Potency,astro,inactive
CC(C)(N)C(=O)N[C@H](COCc1ccccc1)C(=O)N1CCC2(CC1)CN(S(C)(=O)=O)c1ccccc12,Potency,UISO,inactive
same,Potency,WaGa,inactive
same,Potency,C33A,inactive
same,Potency,CASKI,inactive
same,Potency,HeLa,inactive
same,Potency,JEG-3,inactive
same,Potency,OV90,inactive
same,Potency,PA-1,inactive
same,Potency,Tov-21-G,inactive
same,Potency,Tov112D,inactive
CCOC(=O)C1=C[C@]2(CC)CCCN3CCc4c(n1c1ccccc41)[C@@H]32,Potency,UISO,inactive
same,Potency,WaGa,inactive
same,Potency,C33A,inactive
same,Potency,CASKI,inactive
same,Potency,Es-2,inactive
same,Potency,HeLa,inactive
same,Potency,Hek293T,inactive
same,Potency,JEG-3,inactive
same,Potency,OV90,inactive
same,Potency,PA-1,inactive
same,Potency,Tov-21-G,inactive
same,Potency,Tov112D,inactive
same,"activity, negative = cell killing",[1]; [4],-28.2% (inactive) and -25.8% (inactive)
same,Potency,[1]; tumour line A,4.47 µM (active)
same,Potency,[1]; tumour line D,10 µM (active)
same,Potency,astro,inactive
O=c1n(CCCN2CCN(c3cccc(Cl)c3)CC2)nc2ccccn12,Potency,UISO,inactive
same,Potency,WaGa,inactive
same,Potency,C33A,inactive
same,Potency,CASKI,inactive
same,Potency,Es-2,inactive
same,Potency,HeLa,inactive
same,Potency,Hek293T,inactive
same,Potency,JEG-3,inactive
same,Potency,OV90,inactive
same,Potency,PA-1,inactive
same,Potency,SKOV3,inactive
same,Potency,Tov-21-G,inactive
same,Potency,Tov112D,inactive
same,"activity, negative = cell killing",[1]; [8],-4.25% (inactive)
same,"activity, negative = cell killing",[1]; [9],-8.69% (inactive)
same,"activity, negative = cell killing","[1]; at 21.2 µM (top of the series), tumour line D",3.95% (inactive)
same,Potency,astro,inactive
Nc1nc2ccc(OC(F)(F)F)cc2s1,Potency,UISO,inactive
same,Potency,WaGa,inactive
same,Potency,C33A,inactive
same,Potency,CAOV3,inactive
same,Potency,CASKI,inactive
same,Potency,Es-2,inactive
same,Potency,JEG-3,inactive
same,Potency,OV90,inactive
same,Potency,SKOV3,inactive
same,"activity, negative = cell killing",[1]; [7],16.9% (inactive)
same,Potency,astro,inactive
CC1(C)Cc2c(-c3ccccc3)c(-c3ccc(Cl)cc3)c(CC(=O)O)n2C1,Potency,UISO,inactive
same,Potency,WaGa,inactive
same,Potency,C33A,inactive
same,Potency,CASKI,inactive
same,Potency,Es-2,inactive
same,Potency,HeLa,inactive
same,Potency,JEG-3,inactive
same,Potency,OV90,inactive
same,Potency,PA-1,inactive
same,Potency,SKOV3,inactive
same,Potency,Tov112D,inactive
CN(C(=O)c1ccc(F)cc1C(F)(F)F)C1CCN(c2nnc(-c3ccnn3C)c3ccccc23)CC1,Potency,UISO,inactive
same,Potency,WaGa,inactive
same,Potency,C33A,inactive
same,Potency,CASKI,inactive
same,Potency,Es-2,inactive
same,Potency,HeLa,inactive
same,Potency,Hek293T,inactive
same,Potency,JEG-3,inactive
same,Potency,OV90,inactive
same,Potency,PA-1,inactive
same,Potency,SKOV3,inactive
same,Potency,Tov-21-G,inactive
same,Potency,Tov112D,inactive
Cn1cnc2c(F)c(Nc3ccc(Br)cc3Cl)c(C(=O)NOCCO)cc21,Potency,UISO,inactive
same,Potency,WaGa,inactive
same,Potency,C33A,inactive
same,Potency,CAOV3,inactive
same,Potency,CASKI,inactive
same,Potency,HeLa,inactive
same,Potency,Hek293T,inactive
same,Potency,JEG-3,inactive
same,Potency,OV90,1.58 µM (active)
same,Potency,PA-1,inactive
same,Potency,SKOV3,inactive
same,Potency,Tov112D,inactive
CCC(C)(C)C(=O)O[C@H]1C[C@@H](C)C=C2C=C[C@H](C)[C@H](CC[C@@H]3C[C@@H](O)CC(=O)O3)[C@H]21,"activity, negative = cell killing",[1]; [8],-22.9% (inactive)
same,"activity, negative = cell killing",[1]; [9],-19.9% (inactive)
Nc1nc2c(ncn2COCCO)c(=O)[nH]1,"activity, negative = cell killing",[1]; [8],-13.6% (inactive)
same,"activity, negative = cell killing",[1]; [9],-4.96% (inactive)
same,"activity, negative = cell killing","[1]; at 21.3 µM (top of the series), tumour line A",-33.2% (inactive)
N[C@@H]1CONC1=O,"activity, negative = cell killing",[1]; [6],-17.4% (inactive)
NC[C@H](O)c1ccc(O)c(O)c1,"activity, negative = cell killing",[1]; [6],-26.2% (inactive)
same,max response,[3],2.15% (inactive)
same,outcome,[2],inactive
Cn1cnc([N+](=O)[O-])c1Sc1ncnc2nc[nH]c12,max response,[3],-0.454% (inactive) and -2.45% (inactive)
same,outcome,[2],inactive
